Screens deposited in PubChem by National Center for Advancing Translational Sciences (NCATS).
ClpP mod – qHTS Assay for Activators of ClpP | AID 651965, 2013 | Potency, µM (titrated, usually from 57.5 µM) | ATP-dependent Clp protease proteolytic subunit (Bacillus subtilis (strain 168)), P80244 | 1.9% of 340,000 active | purified B. subtilis ClpP, FRET peptide cleavage, 20 min; active means well fitted falling curve with a large enough effect; inconclusive means small, poorly fitted or top-dose-only effect; inactive means no such curve, though single readings can be large or run the other way; further: the source files actives as falling curves though it sought activators and does not explain the sign; nearly all actives have a fitted effect of over 65% in size
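FRET quenching reversal measured ClpP activation: 10 microg/mL B. subtilis ClpP at pH 8 with the FRET-FV decapeptide, read at 430 nm after 320 nm excitation. The 20-min minus 0-min signal was scaled between DMSO/no-enzyme wells and ADEP (5.8 microM final).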
DT40 TDP1 no CPT – qHTS for Inhibitors of human tyrosyl-DNA phosphodiesterase 1 (TDP1): qHTS in cells in absence of CPT; Potency, µM (top dose mostly 46.2 µM), most hits filed as inhibitors; DT40 Tdp1-/- hTDP1 cells, no CPT, ATP luminescence, 48 h; 15% of 420,000 active; further: nearly all actives have a fitted effect of over 55% in size
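Camptothecin absent (DMSO only). Human TDP1-complemented DT40 knockout cells, 400 cells/well, 37 °C for minimum 48 hr; ATP measured via CellTiter-Glo, 30 min dark incubation, luminescence.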
TDP1 inh – blocks human tyrosyl-DNA phosphodiesterase 1. 0.28% of 350,000 active. recombinant TDP1, AlphaScreen DNA substrate cleavage. Q9NUW8. AID 485290. Potency, µM (series often up to 130 µM), hits mostly inhibitors; further: nearly all actives have a fitted effect of over 40% in size
Target sequence (Q9NUW8 whole entry, looked up): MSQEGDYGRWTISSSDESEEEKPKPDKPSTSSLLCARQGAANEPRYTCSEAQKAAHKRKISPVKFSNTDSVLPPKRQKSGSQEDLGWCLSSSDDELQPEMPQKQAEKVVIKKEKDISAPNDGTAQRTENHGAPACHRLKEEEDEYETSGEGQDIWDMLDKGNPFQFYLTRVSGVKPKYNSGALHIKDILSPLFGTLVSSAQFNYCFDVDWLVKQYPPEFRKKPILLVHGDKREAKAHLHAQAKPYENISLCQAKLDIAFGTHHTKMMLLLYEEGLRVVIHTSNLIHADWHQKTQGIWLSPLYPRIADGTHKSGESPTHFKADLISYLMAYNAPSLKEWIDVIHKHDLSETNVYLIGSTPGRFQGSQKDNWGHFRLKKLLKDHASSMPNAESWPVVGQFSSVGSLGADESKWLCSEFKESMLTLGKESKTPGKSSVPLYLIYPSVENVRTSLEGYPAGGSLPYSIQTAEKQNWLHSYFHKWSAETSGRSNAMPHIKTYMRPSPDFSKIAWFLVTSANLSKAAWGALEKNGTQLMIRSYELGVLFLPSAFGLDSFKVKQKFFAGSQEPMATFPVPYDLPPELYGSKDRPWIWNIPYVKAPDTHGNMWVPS
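Here, a 5' biotin and 3' phosphotyrosine-FITC DNA oligonucleotide reports Tdp1 activity: intact substrate bridges AlphaScreen beads, while cleavage leaves a 3' phosphate and drops signal. All incubations at room temperature.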
TDP1 cell CPT – DT40-hTDP1 cell growth loss with CPT; chicken DT40 Tdp1-/-;hTDP1 cells + 20 nM CPT, ATP luminescence, 48 h; Potency, µM (titrated, usually from 46.2 µM), hits mostly inhibitors; 12% of 420,000 active; AID 686979; further: nearly all actives have a fitted effect of over 55% in size
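Cell growth measured by CellTiter-Glo luminescence after a minimum 48 h, 37 C compound exposure with 20 nM CPT in Tdp1-knockout DT40 cells stably expressing hTDP1, seeded 400/well; qHTS titration format.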
A number is an active result; . = inactive; ? = inconclusive; / = no result shown; ! = a repeat was not active; [ ] = remark or other dose. Sampled rows, rich in hits. Any-hit rate of the full collection: about 17%. Unless noted, the call rests on the fitted dose curve; in most records, active means well fitted curve in the direction sought with a large enough effect; inconclusive means small, poorly fitted or top-dose-only effect, or another doubt; inactive means no such curve, though single readings can be large; an effect the other way counts as inactive or inconclusive.

SMILES | ClpP mod | DT40 TDP1 no CPT | TDP1 inh | TDP1 cell CPT
COC(=O)c1ccc(Cl)c(NC(=O)CN2CCN(Cc3ccccc3)CC2)c1 | . | ? | . | .
Cc1ccc(C)c(S(=O)(=O)c2nnn3c2nc(N2CCN(C)CC2)c2sccc23)c1 | . | ? | . | 16.4µM
CC(=O)OC1CCC2(C)C3CCC4(C)C(OC(C)=O)CCC4C3C(C)C2(O)C1 (configuration not stated) | / | 14.6µM | / | ?
O=C(COc1ccc(Cl)cc1Cl)N1CCN(C/C=C/c2ccccc2)CC1 | . | ? | . | ?
CC[C@H]1C2CC3[C@@H]4N(C)c5ccccc5[C@]45C[C@@H](C2[C@H]5O)N3[C@@H]1O (some centres not stated) | / | . | . | .
CN1c2ccccc2C(NCCCCCCC(=O)O)c2ccc(Cl)cc2S1(=O)=O (configuration not stated) | / | ? | . | .
BrCCBr | / | / | . | /
CCOc1ccc(Nc2c(S(=O)(=O)c3ccc(C)cc3)cnc3ccccc23)cc1 | . | ? | . | 16.4µM
COc1cc(OC)cc(-c2sc3ccc(OC)cc3c2-c2ccc(OCCN3CCOCC3)cc2)c1 | 8.91µM | ? | . | ?
Nc1c(C(=O)Nc2ccc(OC(F)(F)F)cc2)sc2nc3c(cc12)N1CCC3CC1 | . | 18µM | . | 16µM
C[n+]1c2cc(N)ccc2cc2ccc(N)cc21 (tested in a mixture with another compound) | / | 1.8µM | / | 2.1µM
CCN(CC)c1ccc(CN2CC=C(c3ccc(F)cc3)CC2)cc1 | . | 18µM | . | 18µM
C=C(C)[C@H]1CN[C@H](C(=O)O)[C@H]1CC(=O)O | . | 21µM! | . | ?
O=C(O)c1ccc([N+](=O)[O-])c([N+](=O)[O-])c1 | / | . | / | .
C(=C\c1ccccc1)/CN1CCN(CCOC(c2ccccc2)c2ccccc2)CC1 | / | 4.61µM | . | 3.66µM
Cn1c(=O)oc2cc(S(=O)(=O)NCCN3CCN(c4ccccc4)CC3)ccc21 | . | . | . | ?
S=C(SSC(=S)N1CCCCC1)N1CCCCC1 | / | 0.944µM | / | 0.75µM
C[C@@H]1CN([C@H](C)CO)C(=O)c2cc(NC(=O)Nc3ccc(C(F)(F)F)cc3)ccc2O[C@H]1CN(C)S(=O)(=O)c1cccs1 | . | ? | . | ?
CN1C(=O)CN=C(c2ccccc2)c2cc([N+](=O)[O-])ccc21 | / | 16.8µM | . | ?
CNc1ccc2nc3ccccc3[n+](C)c2c1 | . | 0.731µM | / | 1.16µM
C[n+]1c2cc(N)ccc2cc2ccc(N)cc21 | . | 2.9µM | . | 3.7µM
Cc1cc2c(s1)Nc1ccccc1N=C2N1CCN(C)CC1 | . | ? | . | ?
CC1OC(=O)C(C(C)C)NC(=O)C(C(C)C)OC(=O)C(C(C)C)NC(=O)C(C)OC(=O)C(C(C)C)NC(=O)C(C(C)C)OC(=O)C(C(C)C)NC(=O)C(C)OC(=O)C(C(C)C)NC(=O)C(C(C)C)OC(=O)C(C(C)C)NC1=O (configuration not stated) | / | 0.22µM | . | 0.18µM
COC(=O)C1=C(c2cccc(OCc3ccccc3)c2)C[C@@H]2CC[C@H]1N2C(=O)NCc1ccc(Cl)cc1 | . | ? | . | ?
CCOC(=O)C1=C[C@@H](OC(CC)CC)[C@H](NC(C)=O)[C@@H](N)C1 | / | . | / | .
SMILES | ClpP mod | DT40 TDP1 no CPT | TDP1 inh | TDP1 cell CPT
Cc1ccc(NCc2cccn2-c2nnc(N3CCC(C(=O)NCc4ccc(OC(C)C)cc4)CC3)s2)cc1 | . | 18.4µM | . | ?
CCCNC(=O)N1[C@H]2CC[C@@H]1C(C(=O)OC)=C(c1ccc(OC(F)(F)F)cc1)C2 | . | 15µM | . | ?
O=C(c1c[nH]c(C(=O)C(Cl)(Cl)Cl)c1)c1ccccc1Cl | . | ? | . | ?
CCOP(=S)(OCC)SCSc1ccc(Cl)cc1 | / | . | . | .
COc1ccc(CCNC(=O)C(=O)NCC2OCCN2S(=O)(=O)c2ccc(Cl)cc2)cc1 (configuration not stated) | . | ? | / | ?
CCC(C(N)=O)N1CCCC1=O (configuration not stated) | / | . | . | ?
CC12C=CC(=O)C=C1CCC1C2C(=O)CC2(C)C(=O)CCC12 (configuration not stated) | . | . | / | .
CC[C@@H](C(=O)[C@@H](C)[C@@H](O)[C@H](C)[C@@H]1O[C@@H]([C@@H](CC)C(=O)O)CC[C@@H]1C)[C@H]1O[C@]2(C=C[C@@H](O)[C@]3(CC[C@@](C)([C@H]4CC[C@](O)(CC)[C@H](C)O4)O3)O2)[C@H](C)C[C@@H]1C | . | 0.517µM | / | 0.581µM
COc1ccc(NC(=O)c2ccco2)cc1NC(=O)COc1cc(C)cc(C)c1 | . | 5.8µM | . | 8.2µM
C[C@]12CC[C@H]3[C@@H](CCC4=CC(=O)CC[C@@H]43)[C@@H]1CC[C@@H]2OC(=O)CCc1ccccc1 | / | . | / | .
C[C@@H]1[C@H]2Cc3ccc(O)cc3[C@]1(C)CCN2C | / | . | / | .
CCCCn1c(-c2nn(C)cc2Cl)n[nH]c1=S | . | ? | . | .
C[C@H]1CCC[C@@H](O)CCC/C=C/c2cc(O)cc(O)c2C(=O)O1 | . | 20.6µM | . | ?
CCCCCOc1c(OC)ccc2cc(C(=O)NCc3ccc4c(c3)OCO4)c(=O)[nH]c12 | / | / | . | /
CCOc1ccc(NCc2cccn2-c2nnc(N3CCC(C(=O)NCC(C)c4ccccc4)CC3)s2)cc1 (configuration not stated) | . | 8.2µM | . | 23.1µM
COc1ccc2[nH]c(C)c(CCNCc3cn(C)c4ccccc34)c2c1 | . | 9.2µM | . | 11.6µM
CN1CCC(O)(c2cccs2)C(C(=O)c2cccs2)C1 (configuration not stated) | . | 3.66µM | . | 1.3µM
COc1ccccc1-n1c(-c2cccs2)nc2ccccc2c1=O | . | 13µM | . | 14.6µM
Cc1ccc(N=CN(C)C=Nc2ccc(C)cc2C)c(C)c1 | / | . | . | .
CC1CCN(c2nc(-c3ccc(F)cc3)cc(C(F)(F)F)n2)CC1 | ? | . | . | .
Cc1ccc2cc(C=C(C#N)C#N)c(Cl)nc2c1 | . | 2.91µM | . | 2.06µM
CCC(COC(=O)NC)NC(=O)Oc1cccc(C)c1 (configuration not stated) | . | . | . | .
CCOP(=O)(/C(C#N)=C(\C)O)c1ccccc1 (configuration not stated) | . | ? | . | .
CN1CCC(O)(c2ccc(F)cc2)C(C(=O)c2ccc(F)cc2)C1 (configuration not stated) | / | ? | . | ?
C[C@]12CC[C@H](N)CC1=CCC1C2CC[C@@]2(C)C1CC[C@@H]2O (some centres not stated) | / | ? | . | 18µM
SMILES | ClpP mod | DT40 TDP1 no CPT | TDP1 inh | TDP1 cell CPT
C[C@H](N)Cc1cnc[nH]1 | / | . | . | .
CC[C@H]1C[C@H]2[C@@H]3CCC4=CC(=O)CC[C@@H]4[C@H]3CC[C@]2(C)[C@H]1O | / | . | / | ?
Clc1ccc(CS[C@@H](Cn2ccnc2)c2ccc(Cl)cc2Cl)cc1 | / | / | .[21 µM] | /
CN1CC[C@@]2(C)c3cc(O)ccc3N(C)C2O1 (some centres not stated) | / | / | . | /
COC(=O)C1=C(c2ccc(OCc3ccccc3)cc2)C[C@@H]2CC[C@H]1N2C(=O)NCc1cccc(OC)c1 | . | 20.6µM | . | 18.4µM
c1nc[n]([Sn]([CH]2CCCCC2)([CH]2CCCCC2)[CH]2CCCCC2)n1 | / | / | . | /
